Tgondii IFNg = T. gondii growth inhibition with IFN-gamma, primary screen, cell-based | Toxoplasma gondii growth in IFN-gamma-treated host cells; active compounds read low | activity change, negative = inhibition, % (no concentration beside the values) | actives 3.8% (n = 69,000) | AID 1259416, 2018; in the data active = activity change below about -70%, passing the limit was not always enough;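 also: host cells are HeLa cells infected with Toxoplasma gondii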
* = called active by the depositor. The sample as a whole holds a higher share of hits than the screen did.

SMILES	Tgondii IFNg
CC(C)NC(=O)[C@H]1CCS(=O)(=O)[C@H]2CN(C(=O)Nc3ccccc3)C[C@@H]12	-19
Cc1ccc2nc(-c3ccccn3)cc(C(=O)Nc3n[nH]c4nc(C)ccc34)c2c1	-99*
CC(Cc1ccsc1)NC(=O)c1cn(C2CCCCC2)nn1 (configuration not stated)	-4
Cc1cc(C)cc(S(=O)(=O)N2CCc3nc(-c4ccccc4)sc3C2)c1	-17
C[C@H]1CN([C@@H](C)CO)S(=O)(=O)c2ccc(C#CCC3CCCC3)cc2O[C@@H]1CN(C)C(=O)c1cnccn1	-53
CCOC(=O)c1nn(CC)c2c1CN(C(=O)C1CC=CCC1)CC2 (configuration not stated)	-27
Cc1ccc(C)c(NC(=O)C(=O)NCCc2csc(-c3cccc(F)c3)n2)c1	-101*
CCOC(=O)c1cc(C)nc2c1c(=O)n(Cc1nc(-c3ccc(OC)cc3)oc1C)c(=O)n2C	-24
COCCN(Cc1cnn(C)c1)C(=O)c1ccc2c(c1)OCO2	81
Cc1ccc(S(=O)(=O)N2CCC3(CC2)NCCN=C3NCc2cc(F)cc(F)c2)c(C)c1	-2
COc1ccc2c(c1)NC1(CCN(C(=O)c3ccc(C(C)(C)C)cc3)CC1)c1cccn1-2	9
COc1cccc(NC(=O)N2CCC(c3nc(C(=O)N4CCCC4)c(C)o3)CC2)c1	-56
COc1ccc(NC(=O)CSc2nnc3c(C)cc4ccccc4n23)cc1	0
CCCC(=O)Nc1ccc2c(c1)CCC(=O)N2CCC	59
Cc1ccc(S(=O)(=O)N(C)c2cncc(C(=O)N3CCC(Cc4ccccc4)CC3)c2)cc1	-96*
CCN(C)C1COC2(CCN(Cc3csc(C)n3)CC2)C1 (configuration not stated)	-7
O=C(c1ccccn1)N1CC[C@@]2(C1)C(=O)NC[C@H]2COc1ccccn1	-15
O=C(c1ccc(Br)cc1)N1CCc2c([nH]c3ccccc23)C1c1ccccc1 (configuration not stated)	-48
COc1cnc(N2C[C@H]3C[C@H](O)[C@@H](O)C[C@H]3C2)nc1	57
Cc1noc(C)c1C(=O)NCc1ccc2c(c1)OCO2	-40
CCc1noc(CC)c1C(=O)Nc1nc(CS(=O)(=O)c2ccc(C)cc2)cs1	-66
Cc1c(C)n(Cc2ccco2)c2ncnc(Nc3ccccc3O)c12	52
CCOC(=O)C1CN(Cc2ccccc2)CC12Cc1ccccc1C2=O (configuration not stated)	272
O=C(Nc1cccc(F)c1)c1nc(Nc2ccccc2)c2ccccc2n1	66
O=C(NCCc1c[nH]c2ccc(Cl)cc12)c1sc2ncccc2c1-n1cccc1	423
SMILES	Tgondii IFNg
CN1CC2(CCCN(Cc3ccc(S(C)(=O)=O)cc3)C2)OC1=O (configuration not stated)	4
O=C(c1cccc(F)c1)N1C[C@H]2CCCN(S(=O)(=O)C3CCS(=O)(=O)C3)[C@H]2C1 (some centres not stated)	61
CCOC(=O)C1CCN(C(=O)c2sc(-c3cn(C(C)C)c4ncccc34)nc2C)CC1	-51
COc1cc2c(cc1CNC(=O)c1cnc(C3CC3)nc1C)OCCO2	5
CSc1ncc(C(=O)Nc2cccc(C(=O)N3CCCCC3)c2)cn1	13
Cc1nc(-c2cc(C(=O)NCCN3CCOCC3)c3ccccn23)cn1C(C)C	13
COc1ccc2[nH]cc(CCNc3ccc(S(=O)(=O)C4CCCCC4)nn3)c2c1	45
CCn1c(CC2CCN(C(=O)c3csc(C(C)C)n3)CC2)nn(C)c1=O	-2
CCCC(=O)N1CCc2c([nH]c3ccccc23)C1c1ccc(OCC)cc1 (configuration not stated)	-37
O=C1Cc2cc(CCN3CCN(c4nsc5ccccc45)CC3)c(Cl)cc2N1	-81*
Cc1cc(C)cc(S(=O)(=O)Nc2ccc3c(c2)CCC(=O)N3CC(C)C)c1	-40
Cc1cccnc1Cn1nc(C2CCNCC2)n(Cc2ccccc2)c1=O	-49
Cc1nonc1COc1ccccc1C(=O)Nc1nc(C(C)C)cs1	2
CCOC(=O)c1[nH]c(C)c(C(=O)OCC)c1C	146
COc1ccc(-c2c(N)n[nH]c2C)cc1OC	-14
COCCN1C(=O)CCc2cc(NC(=O)C3CC3)ccc21	45
COc1ccc2c(c1OC)C(=O)OC2[C@H]1c2c(cc3c(c2OC)OCO3)CCN1C (some centres not stated)	24
OCc1cc(-c2cccc(N3CCNCC3)n2)ccc1F	0
COc1cc2c(cc1OC)CN(CC(=O)NC(C)c1cn(C)nc1C)CC2 (configuration not stated)	2
COc1ccc(-c2nnc(-c3nc(Nc4cccc(OC)c4)c4ccccc4n3)o2)cc1	101
Cc1ccc2c(n1)N(CCn1cccn1)CCN(CCN(C)C)C2	14
CC(=O)O[C@@H]1CC2C(C)(C)[C@H](O)CC[C@]2(C)C2CC[C@@]3(C)[C@H](c4ccoc4)OC(=O)C4OC43[C@@]21C (some centres not stated)	-71*
O=C(c1nc(-c2ccc(Cl)cc2)n2c1CCCCC2)N1CCC2(CC1)OCCO2	118
Cn1ncc(Cl)c1-c1cc(C(=O)N[C@H](CN)Cc2ccc(F)c(F)c2)oc1Cl	-81*
CC(Oc1ccc2c(c1)OCO2)C(=O)Nc1ccc(-n2ccnc2C(C)C)cc1 (configuration not stated)	36
SMILES	Tgondii IFNg
CCN1CCCc2cc(CN(C3CCCC3)S(=O)(=O)c3ccc4[nH]c(=O)ccc4c3)ccc21	-86*
Cc1nnsc1CN(C)C(=O)c1cccc2c1OCC2	-40
Cc1nc(-c2ccc(F)cc2)sc1CCNC(=O)c1ccccc1	-26
C(=C/c1nccc2c1[nH]c1ccccc12)/c1ccc2c(c1)OCO2	133
CN(Cc1ccc(-n2cccn2)cc1)Cc1sc(N(C)C)nc1Cl	-26
CNc1ncc(C(=O)N2CCCC(C(=O)c3cc(C)c(OC)c(C)c3)C2)cn1 (configuration not stated)	-2
c1ccc(-c2[nH]cnc2-c2cccc(-n3cccn3)c2)cc1	-95*
COC(=O)c1c(NCc2cccnc2)c2cccc(Cl)c2[nH]c1=O	17
NC(=O)N1CCc2cc(C(=O)O)c(-c3ccncc3)nc2CC1	-32
Cc1ccc(C(=O)N2CCc3c([nH]c4ccccc34)C2c2ccc(F)cc2)cc1 (configuration not stated)	-19
CCOc1nc2c(c(C)nn2-c2cccc(C)c2)c(C)c1CCC(=O)NCCc1c[nH]c2ccccc12	-79*
CC(C)(C)c1ccc(C(=O)N2NC(=Nc3ccccc3)SC2(C)C)cc1	-87*
COc1ccc(S(=O)(=O)Nc2ccc3c(c2)CCC(=O)N3CC(C)C)cc1	30
COC(=O)c1ccccc1C(=O)N1CC[C@@H](c2ccc(F)cc2)[C@H](O)C1	-6
Cc1c(C(=O)N2CCC(C)CC2)oc2ccc3c(c12)C(=O)CC1(CCCCCC1)O3	-110*
Cc1ccc(Cl)cc1NC(=O)N1CCC(c2nc(C(=O)N3CCCC3)c(C)o2)CC1	-16
COCC1(C(=O)N(C)Cc2ncc(C)c(OC)c2C)CCC1	-1
COc1cccc(OC)c1C(=O)c1ccncc1	-24
CC(C)C[C@H](NC(=O)[C@H](Cc1ccccc1)NC(=O)c1cnccn1)B(O)O	-81*
O=C(NC[C@H]1OC[C@H]2CCN(Cc3ccco3)C[C@H]21)C1CC1	0
CCN1CC2(CCC1=O)CCN(C(=O)c1ccncn1)CC2	-25
Cc1ccc(NC(=O)Cn2ncc3c(N4CCC(C)CC4)ncnc32)cc1Cl	0
CN1CC2(CCCCN2C(=O)c2cccs2)CC1=O (configuration not stated)	27
O=C(c1ccccc1)C(c1ccccc1)C(Nc1ccc(Cl)cc1)c1ccccc1 (configuration not stated)	11

High-throughput results from PubChem.
